Results: PubChem BioAssay (EPA / NIEHS)
Records with an inconclusive call do not appear. The source made the active and inactive calls. How the source made its calls, unless noted: active means hit-call score of the fitted dose curve at least 0.9, where 1 is the maximum; inactive means score below 0.9.

What was measured:
[1] = ATG_DR4_LXR_CIS: Attagene CIS-FACTORIAL HepG2 Assay for human Liver X Receptor (LXR), DR4 submotif (AID 2282929); conditions: HepG2 Attagene DR4 cis-reporter, mRNA transcription; actives raise or lower the signal
Summary of the method: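 Fluorescence intensity of labelled reporter cDNA fragments, separated by capillary electrophoresis, gives the signal. HepG2 cells bearing cis-regulated reporter constructs were treated 24 h; activity fitted bidirectionally relative to DMSO negative control.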

[2] = ATG_Ets_CIS: Attagene CIS-FACTORIAL HepG2 Assay for human Erythroblast Transformation Specific (ETS) (AID 2282941); conditions: HepG2 ETS cis-reporter transcription, actives raise or lower the signal
Summary of the method: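 Multiplexed reporter transcript profiling: HepG2, 24 h treatment, total RNA to cDNA, PCR, 6-FAM labelling, HpaI cut, capillary electrophoresis. Gain- or loss-of-signal fitted against DMSO.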

[3] = target: Hypoxia-inducible factor 1-alpha (Homo sapiens) (UniProt Q16665); assay: ATG_HIF1a_CIS: Attagene CIS-FACTORIAL HepG2 Assay for human Hypoxia Inducible Factor 1 (HIF1A) (AID 2282951); conditions: HepG2 Attagene cis-factorial HIF1a reporter transcription; actives raise or lower the signal
Summary of the method: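 Fluorescence intensity of capillary-separated, 6-FAM-labelled reporter amplicons gives mRNA induction in HepG2 cells carrying transfected cis-promoter reporter units; cells exposed 24 h, responses fitted up or down from DMSO.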

[4] = target: Hepatocyte nuclear factor 6 (Homo sapiens) (UniProt Q9UBC0); assay: ATG_HNF6_CIS: Attagene CIS-FACTORIAL HepG2 Assay for human Hepatocyte Nuclear Factor 6 (HNF6) (AID 2282952); conditions: HepG2 Attagene cis-factorial HNF6 reporter transcription; actives raise or lower the signal
Summary of the method: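 Endogenous factor activity read in transiently transfected HepG2 via promoter-regulated reporter transcripts. RNA harvested 24 h post-dosing, reverse-transcribed, PCR-amplified, FAM-labelled, HpaI-digested and resolved by capillary electrophoresis; fitted in both directions against DMSO.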

[5] = target: Heat shock factor protein 1 (Homo sapiens) (UniProt Q00613); assay: ATG_HSE_CIS: Attagene CIS-FACTORIAL HepG2 Assay for human Heat Shock Transcription Factor 1 (HSE) (AID 2282953); conditions: HepG2 HSE cis-reporter, Attagene RNA transcription; actives raise or lower the signal
Summary of the method: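 Reporter mRNA induction in HepG2 is measured 24 h after dosing, using transiently transfected multiplexed cis-regulated reporter units. Signal comes from capillary electrophoresis of labelled RT-PCR products, with DMSO as negative control.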

[6] = ATG_TA_CIS: Attagene CIS-FACTORIAL HepG2 Assay for human TA Basal Promoter (AID 2282964); conditions: HepG2 Attagene CIS-factorial TA basal promoter reporter; actives raise or lower the signal
Summary of the method: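 Cis-factorial format in HepG2: reporters report endogenous factors, not chimeric Gal4 fusions. After 24 h treatment, reporter transcripts were measured by RT-PCR-capillary electrophoresis fluorescence, analysed bidirectionally versus DMSO.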

[7] = ATG_TCF_b_cat_CIS: Attagene CIS-FACTORIAL HepG2 Assay for human T-Cell-Factor with beta-catenin (TCF/b-cat) (AID 2282965); conditions: HepG2 TCF/beta-catenin cis-reporter transcription, actives raise or lower the signal
Summary of the method: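 Measured: reporter mRNA in HepG2 transiently transfected with cis-promoter reporter units, 24 h after chemical addition. Fitting was bidirectional, DMSO as negative control.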

[8] = ATG_TGFb_CIS: Attagene CIS-FACTORIAL HepG2 Assay for human Transforming Growth Factor (TGF) (AID 2282967); conditions: HepG2 Attagene CIS TGFb reporter, mRNA transcription; actives raise or lower the signal
Summary of the method: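 Multiplexed cis-reporter HepG2 system, 24 h treatment; mRNA induction read by fluorescence after RT-PCR and CE; DMSO negative control, bidirectional curve fitting.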

[9] = target: X-box-binding protein 1 (Homo sapiens) (UniProt P17861); assay: ATG_Xbp1_CIS: Attagene CIS-FACTORIAL HepG2 Assay for human X-box Binding Protein 1 (XBP1) (AID 2282972); conditions: HepG2 XBP1 cis-element reporter, Attagene multiplex; actives raise or lower the signal
Summary of the method: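 Human hepatoma HepG2, cis-element reporter system, 24 h treatment; mRNA quantified by RT-PCR/CE fluorescence; fit relative to DMSO.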

[10] = target: Transcriptional activator Myb (Homo sapiens) (UniProt P10242); assay: ATG_Myb_CIS: Attagene CIS-FACTORIAL HepG2 Assay for human Myeloblastosis (Myb) Proto-Oncogene Transcription Factor (AID 2282986); conditions: HepG2 Attagene CIS-FACTORIAL Myb reporter transcription; actives raise or lower the signal
Summary of the method: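 Transiently transfected HepG2 cells, treated 24 h. Reporter mRNA quantified by RT-PCR/capillary electrophoresis; bidirectional fit relative to DMSO.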

[11] = target: Nuclear respiratory factor 1 (Homo sapiens) (UniProt Q16656); assay: ATG_NRF1_CIS: Attagene CIS-FACTORIAL HepG2 Assay for human Nuclear Respiratory Factor 1 (NRF1) Orphan Gene (AID 2282987); conditions: HepG2 NRF1 cis-element reporter, Attagene multiplex; actives raise or lower the signal
Summary of the method: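 Cells (HepG2, transient MRTU transfection) are exposed to compound for 24 h, then RNA isolated and reporter mRNA amplified and fluorescently labelled. Fragments are separated by capillary electrophoresis; signal change is fitted bidirectionally relative to DMSO.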

[12] = target: Myc proto-oncogene protein (Homo sapiens) (UniProt P01106); assay: ATG_Myc_CIS: Attagene CIS-FACTORIAL HepG2 Assay for human Myelocytomatosis (Myc) Proto-Oncogene Transcription Factor (AID 2282990); conditions: HepG2, Attagene cis-reporter transcription factor activity; actives raise or lower the signal
Summary of the method: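 Cells of the HepG2 human liver line bear multiple cis-driven reporter transcription units. Reporter mRNA after 24 h exposure is reverse-transcribed, amplified, labelled and resolved by capillary electrophoresis, with gain- or loss-of-signal fitting relative to DMSO.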

[13] = ATG_NRF2_ARE_CIS: Attagene CIS-FACTORIAL HepG2 Assay for human Nuclear Factor Erythroid 2 Related Factor 2 (NFR2) response to Antioxidant Response Elements (ARE) (AID 2282992); conditions: HepG2 Attagene ARE/NRF2 reporter, transcription factor activity; actives raise or lower the signal
Summary of the method: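 Fluorescence intensity of reporter-specific cDNA fragments, separated by capillary electrophoresis, reflects mRNA induction in transfected HepG2 cells at 24 h. Activity is fitted bidirectionally, DMSO serving as baseline.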

[14] = ATG_Oct_MLP_CIS: Attagene CIS-FACTORIAL HepG2 Assay for human Octamer-Binding Transcription Factor (Oct) (AID 2282993); conditions: HepG2 Attagene cis-factorial Oct reporter, mRNA; actives raise or lower the signal
Summary of the method: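 After 24 h compound exposure, transfected HepG2 cells were lysed for total RNA; reporter-specific cDNA was PCR-amplified, fluorescently labelled and sized by capillary electrophoresis. Bidirectional curve fitting used DMSO as baseline.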

[15] = target: Cellular tumor antigen p53 (Homo sapiens) (UniProt P04637); assay: ATG_p53_CIS: Attagene CIS-FACTORIAL HepG2 Assay for human p53 Transcription Factor (AID 2282994); conditions: HepG2 p53 cis-element reporter, Attagene mRNA; actives raise or lower the signal
Summary of the method: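 Transiently transfected HepG2 (multiple cis reporter transcription units); exposure 24 h; reporter RNA via RT-PCR, 6-FAM extension, 2 h HpaI digest at 37 C, CE detection; DMSO baseline.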

[16] = ATG_XTT_Cytotoxicity: Cytotoxicity Assessment in the Attagene TRANS-FACTORIAL HepG2 Assay (AID 2283584; active means hit-call score of the fitted dose curve at least 0.9, where 1 is the maximum)
Summary of the method: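 Viability endpoint from XTT after 24 h chemical exposure of reporter-transfected human HepG2 liver cells; signal loss fitted relative to DMSO negative control.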

[17] = ATG_Sox_CIS: Attagene CIS-FACTORIAL HepG2 Assay for human SRY-box transcription factor (SOX) (AID 2282960); conditions: HepG2 Attagene cis-factorial SOX reporter, mRNA; actives raise or lower the signal
Summary of the method: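 Measures mRNA induction of a SOX1-associated reporter in HepG2 after 24 h dosing. Fluorescently labelled RT-PCR fragments are separated by capillary electrophoresis, and gain or loss relative to DMSO control is fitted.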

[18] = target: Nuclear receptor subfamily 1 group I member 2 (Homo sapiens) (UniProt O75469); assay: ATG_PXR_TRANS: Attagene TRANS-FACTORIAL HepG2 Assay for human Pregnane X Receptor (PXR) (AID 2283008; active means hit-call score of the fitted dose curve at least 0.9, where 1 is the maximum)
Summary of the method: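 Transient HepG2 transfectants carrying multiplexed reporter transcription units; PXR activity read through a Gal4 chimera. 24 h exposure. RT-PCR/CE fluorescence; upward curve fit referenced to DMSO.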

[19] = ATG_M_06_CIS: Attagene CIS-FACTORIAL HepG2 Assay for M06 Transcription Factor (Internal Marker) (AID 2282950); conditions: HepG2 Attagene CIS-FACTORIAL M06 internal marker reporter; actives raise or lower the signal
Summary of the method: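 Measured 24 h post-dosing in transiently transfected HepG2 cells, this internal-marker endpoint reports reporter mRNA via RT-PCR with fluorescent primer extension and capillary electrophoresis. DMSO served as negative control and baseline for bidirectional fitting.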

[20] = ATG_TAL_CIS: Attagene CIS-FACTORIAL HepG2 Assay for human TAL Basal Promoter (AID 2282966); conditions: HepG2 Attagene cis-factorial TAL promoter reporter; actives raise or lower the signal;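 further: background control endpoint measuring basal TAL promoter reporter mRNA not a specific factor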
Summary of the method: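 Background-control endpoint: basal TAL promoter reporter transcripts in transiently transfected HepG2, measured 24 h after dosing. Read-out by RT-PCR with fluorescent primer extension and capillary electrophoresis; gain or loss of signal fitted relative to DMSO.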

Measured: outcome

Chain of Cellular tumor antigen p53 (Homo sapiens) (P04637 whole entry, looked up): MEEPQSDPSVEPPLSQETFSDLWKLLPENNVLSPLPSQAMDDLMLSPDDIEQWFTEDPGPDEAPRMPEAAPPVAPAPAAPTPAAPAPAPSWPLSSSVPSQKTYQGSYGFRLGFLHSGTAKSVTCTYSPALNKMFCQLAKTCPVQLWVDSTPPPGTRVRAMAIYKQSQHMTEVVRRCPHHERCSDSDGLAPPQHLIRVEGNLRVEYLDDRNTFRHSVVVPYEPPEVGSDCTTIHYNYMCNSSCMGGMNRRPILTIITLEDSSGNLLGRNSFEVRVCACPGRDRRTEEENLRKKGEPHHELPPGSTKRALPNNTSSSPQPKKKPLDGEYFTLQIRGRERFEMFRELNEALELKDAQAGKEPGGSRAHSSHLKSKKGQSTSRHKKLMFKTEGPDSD
Chain of Heat shock factor protein 1 (Homo sapiens) (Q00613 whole entry, looked up): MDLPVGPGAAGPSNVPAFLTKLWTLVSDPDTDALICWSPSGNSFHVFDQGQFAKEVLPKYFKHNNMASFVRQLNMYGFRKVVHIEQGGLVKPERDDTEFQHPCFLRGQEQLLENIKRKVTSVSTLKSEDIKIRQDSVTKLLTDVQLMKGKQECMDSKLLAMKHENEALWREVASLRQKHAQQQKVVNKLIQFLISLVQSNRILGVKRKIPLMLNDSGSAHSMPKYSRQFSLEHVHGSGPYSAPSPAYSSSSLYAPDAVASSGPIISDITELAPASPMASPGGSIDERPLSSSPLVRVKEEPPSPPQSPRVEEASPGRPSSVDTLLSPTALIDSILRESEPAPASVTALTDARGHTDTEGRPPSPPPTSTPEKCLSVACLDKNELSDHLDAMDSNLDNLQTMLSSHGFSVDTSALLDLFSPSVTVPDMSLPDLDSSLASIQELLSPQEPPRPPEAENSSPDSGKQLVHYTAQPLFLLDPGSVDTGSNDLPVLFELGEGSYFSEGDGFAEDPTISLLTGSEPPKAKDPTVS
Chain of Nuclear receptor subfamily 1 group I member 2 (Homo sapiens) (O75469 whole entry, looked up, the tested form may be a part): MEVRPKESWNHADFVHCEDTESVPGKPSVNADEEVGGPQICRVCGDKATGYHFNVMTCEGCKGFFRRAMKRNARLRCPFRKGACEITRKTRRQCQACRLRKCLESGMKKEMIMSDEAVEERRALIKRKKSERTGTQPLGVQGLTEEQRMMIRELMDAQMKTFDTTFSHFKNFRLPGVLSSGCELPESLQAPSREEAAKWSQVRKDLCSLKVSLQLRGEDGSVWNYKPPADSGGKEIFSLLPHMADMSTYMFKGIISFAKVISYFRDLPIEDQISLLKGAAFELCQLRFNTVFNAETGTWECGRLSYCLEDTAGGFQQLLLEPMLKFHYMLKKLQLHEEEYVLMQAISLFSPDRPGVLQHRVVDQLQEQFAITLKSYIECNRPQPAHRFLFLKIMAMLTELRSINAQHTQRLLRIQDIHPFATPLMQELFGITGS
Chain of X-box-binding protein 1 (Homo sapiens) (P17861 whole entry, looked up): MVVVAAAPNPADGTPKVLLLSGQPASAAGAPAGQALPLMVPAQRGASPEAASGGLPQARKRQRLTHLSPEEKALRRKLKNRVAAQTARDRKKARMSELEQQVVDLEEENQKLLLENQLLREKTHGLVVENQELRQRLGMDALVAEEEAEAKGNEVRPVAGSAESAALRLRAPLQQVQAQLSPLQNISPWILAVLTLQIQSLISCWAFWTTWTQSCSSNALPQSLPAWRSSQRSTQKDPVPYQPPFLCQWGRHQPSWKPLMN
Chain of Transcriptional activator Myb (Homo sapiens) (P10242 whole entry, looked up): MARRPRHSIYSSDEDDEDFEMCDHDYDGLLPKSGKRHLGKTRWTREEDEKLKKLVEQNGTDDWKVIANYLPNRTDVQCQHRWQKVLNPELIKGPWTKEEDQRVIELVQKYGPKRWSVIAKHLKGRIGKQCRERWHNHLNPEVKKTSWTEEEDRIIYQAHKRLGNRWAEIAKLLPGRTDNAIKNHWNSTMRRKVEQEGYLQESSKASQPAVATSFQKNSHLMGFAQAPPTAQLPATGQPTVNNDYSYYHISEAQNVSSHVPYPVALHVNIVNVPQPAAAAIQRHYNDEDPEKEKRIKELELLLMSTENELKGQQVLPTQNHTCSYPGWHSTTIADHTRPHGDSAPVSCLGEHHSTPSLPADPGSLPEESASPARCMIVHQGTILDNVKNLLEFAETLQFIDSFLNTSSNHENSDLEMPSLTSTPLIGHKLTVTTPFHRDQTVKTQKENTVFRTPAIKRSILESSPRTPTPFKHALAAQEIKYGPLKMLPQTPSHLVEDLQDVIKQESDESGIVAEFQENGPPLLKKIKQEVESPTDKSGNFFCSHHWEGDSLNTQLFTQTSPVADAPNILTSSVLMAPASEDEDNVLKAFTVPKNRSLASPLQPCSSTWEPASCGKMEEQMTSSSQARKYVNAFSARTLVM
Chain of Hepatocyte nuclear factor 6 (Homo sapiens) (Q9UBC0 whole entry, looked up): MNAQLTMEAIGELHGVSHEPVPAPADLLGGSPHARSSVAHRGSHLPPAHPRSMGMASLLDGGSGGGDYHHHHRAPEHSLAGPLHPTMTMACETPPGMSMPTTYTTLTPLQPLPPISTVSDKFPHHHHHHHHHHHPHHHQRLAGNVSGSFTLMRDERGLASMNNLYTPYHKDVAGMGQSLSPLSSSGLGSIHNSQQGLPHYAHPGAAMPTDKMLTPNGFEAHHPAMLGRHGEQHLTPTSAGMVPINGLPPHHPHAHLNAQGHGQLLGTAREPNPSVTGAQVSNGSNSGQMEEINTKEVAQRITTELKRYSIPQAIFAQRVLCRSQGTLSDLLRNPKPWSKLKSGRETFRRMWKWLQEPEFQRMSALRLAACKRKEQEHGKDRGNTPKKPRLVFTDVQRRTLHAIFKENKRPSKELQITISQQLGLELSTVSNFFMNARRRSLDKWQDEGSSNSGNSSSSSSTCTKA
Chain of Hypoxia-inducible factor 1-alpha (Homo sapiens) (Q16665 whole entry, looked up): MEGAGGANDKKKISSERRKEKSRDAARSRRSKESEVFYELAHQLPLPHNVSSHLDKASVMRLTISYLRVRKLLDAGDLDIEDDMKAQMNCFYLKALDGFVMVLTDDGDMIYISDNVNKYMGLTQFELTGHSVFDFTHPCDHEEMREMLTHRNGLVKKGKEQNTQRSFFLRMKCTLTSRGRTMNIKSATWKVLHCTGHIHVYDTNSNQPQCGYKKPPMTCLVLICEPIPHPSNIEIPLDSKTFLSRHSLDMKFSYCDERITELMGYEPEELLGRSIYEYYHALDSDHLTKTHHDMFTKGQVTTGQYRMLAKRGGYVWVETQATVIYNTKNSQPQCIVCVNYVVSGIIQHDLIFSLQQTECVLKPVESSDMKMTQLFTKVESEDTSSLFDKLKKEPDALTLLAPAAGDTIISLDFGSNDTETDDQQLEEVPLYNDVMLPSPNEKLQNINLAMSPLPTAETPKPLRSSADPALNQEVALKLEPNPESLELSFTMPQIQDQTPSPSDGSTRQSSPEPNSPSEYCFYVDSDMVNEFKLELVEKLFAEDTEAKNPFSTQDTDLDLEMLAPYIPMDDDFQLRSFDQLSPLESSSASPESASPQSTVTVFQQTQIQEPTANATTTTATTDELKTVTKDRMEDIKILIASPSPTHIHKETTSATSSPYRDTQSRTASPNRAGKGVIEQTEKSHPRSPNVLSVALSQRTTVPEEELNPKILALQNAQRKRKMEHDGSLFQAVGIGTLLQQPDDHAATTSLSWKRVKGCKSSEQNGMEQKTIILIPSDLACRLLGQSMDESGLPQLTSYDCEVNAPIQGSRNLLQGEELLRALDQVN
Chain of Myc proto-oncogene protein (Homo sapiens) (P01106 whole entry, looked up): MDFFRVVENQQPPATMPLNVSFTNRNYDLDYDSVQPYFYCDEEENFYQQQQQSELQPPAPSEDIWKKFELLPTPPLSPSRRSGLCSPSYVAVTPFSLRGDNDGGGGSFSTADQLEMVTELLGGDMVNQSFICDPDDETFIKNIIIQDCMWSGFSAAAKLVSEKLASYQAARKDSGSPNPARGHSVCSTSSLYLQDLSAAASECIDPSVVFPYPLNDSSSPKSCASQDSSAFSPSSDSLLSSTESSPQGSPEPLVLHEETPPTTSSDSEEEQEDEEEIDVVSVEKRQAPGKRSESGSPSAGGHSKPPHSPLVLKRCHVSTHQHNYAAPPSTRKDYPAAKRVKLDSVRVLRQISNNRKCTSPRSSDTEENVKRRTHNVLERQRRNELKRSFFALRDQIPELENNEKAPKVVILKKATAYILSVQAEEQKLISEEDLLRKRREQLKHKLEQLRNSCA
Chain of Nuclear respiratory factor 1 (Homo sapiens) (Q16656 whole entry, looked up, the tested form may be a part): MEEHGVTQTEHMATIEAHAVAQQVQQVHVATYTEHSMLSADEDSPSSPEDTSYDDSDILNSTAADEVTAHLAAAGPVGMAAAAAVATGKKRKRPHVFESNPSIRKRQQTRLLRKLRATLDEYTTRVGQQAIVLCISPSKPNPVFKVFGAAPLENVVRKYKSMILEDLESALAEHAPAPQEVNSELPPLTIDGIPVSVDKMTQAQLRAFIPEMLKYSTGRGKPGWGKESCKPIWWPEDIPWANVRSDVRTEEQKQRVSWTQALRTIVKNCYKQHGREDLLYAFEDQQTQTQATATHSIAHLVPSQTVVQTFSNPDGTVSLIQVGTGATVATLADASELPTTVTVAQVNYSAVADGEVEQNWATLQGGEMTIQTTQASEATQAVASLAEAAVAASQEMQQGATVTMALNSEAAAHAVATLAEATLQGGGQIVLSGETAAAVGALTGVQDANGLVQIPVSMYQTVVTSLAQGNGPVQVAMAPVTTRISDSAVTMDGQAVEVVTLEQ

NC(=O)c1ccc(N)cc1
not listed: [17] | [18] | [19] | [20]
inactive: all other assays above

CC(C)(Oc1ccc(Cl)cc1)C(=O)O
not listed: [3] | [19] | [20]
inactive: all other assays above

C[Si](C)(C)O[Si](C)(C)O[Si](C)(C)C
not listed: [2] | [17]
inactive: all other assays above

CCc1cc(C(N)=S)ccn1
not listed: [3] | [18] | [20]
inactive: all other assays above

O=C1NC(=O)[C@@H]2CC=CC[C@H]12
not listed: [2]
inactive: all other assays above

Clc1ccccn1
not listed: [16] | [18]
inactive: all other assays above

CCCCCC1CCCC(=O)O1 (stereo unspecified)
not listed: [2] | [17] | [20]
inactive: all other assays above

CCCCOC(=O)COc1ccc(Cl)cc1Cl
not listed: [19]
inactive: all other assays above
